Experiment [1] has as its target human RAR-related Orphan Receptor gamma (RORg), RORC (gene 6097) (UniProt P51449). The experiment in a line: ATG_RORg_TRANS: Attagene TRANS-FACTORIAL HepG2 Assay for human RAR-related Orphan Receptor gamma (RORg) (AID 2283011). The method in brief: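 Transient MRTU transfection of HepG2 (TRANS format, exogenous NR-Gal4 chimera). 24 h dosing. Total RNA → oligo(dT) RT → PCR → 6-FAM labelling → HpaI cut → CE. Gain vs DMSO.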

For experiment [2], the target named is Retinoic acid receptor RXR-alpha (Homo sapiens) (UniProt P19793). Description: ATG_RXRa_TRANS: Attagene TRANS-FACTORIAL HepG2 Assay for human Retinoid X Receptor alpha (RXRa) (AID 2283012). The gist of the method: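 Transient transfection of human HepG2 with multiple GAL4-UAS reporter constructs; 24 h compound exposure; total RNA isolated, reverse-transcribed, PCR-amplified, 6-FAM labelled, HpaI-cut, resolved by capillary electrophoresis. Positive-direction fit versus DMSO.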
Retinoic acid receptor RXR-alpha (Homo sapiens), sequence (P19793 whole entry, looked up, the tested form may be a part): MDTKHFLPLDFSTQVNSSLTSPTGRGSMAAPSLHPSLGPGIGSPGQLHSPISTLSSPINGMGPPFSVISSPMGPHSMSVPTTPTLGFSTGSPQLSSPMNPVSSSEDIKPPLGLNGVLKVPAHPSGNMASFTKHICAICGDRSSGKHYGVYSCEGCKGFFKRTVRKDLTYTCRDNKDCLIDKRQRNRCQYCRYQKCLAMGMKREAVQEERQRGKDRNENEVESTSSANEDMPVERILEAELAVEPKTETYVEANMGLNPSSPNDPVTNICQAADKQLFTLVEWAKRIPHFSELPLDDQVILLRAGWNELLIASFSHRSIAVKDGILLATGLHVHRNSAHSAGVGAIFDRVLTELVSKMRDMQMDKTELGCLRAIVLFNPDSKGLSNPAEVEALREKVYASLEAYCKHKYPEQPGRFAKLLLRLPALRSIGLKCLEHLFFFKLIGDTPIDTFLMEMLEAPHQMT

Experiment [3] has as its target human Retinoid X Receptor beta (RXRb), RXRB (gene 6257) (UniProt P28702). The experiment in a line: ATG_RXRb_TRANS: Attagene TRANS-FACTORIAL HepG2 Assay for human Retinoid X Receptor beta (RXRb) (AID 2283013). The gist of the method:
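Transfect HepG2 with GAL4-UAS multi-reporter constructs (chimeric NR-Gal4, TRANS format); dose compound 24 h; isolate RNA, RT-PCR, FAM primer extension, HpaI digest; quantify by capillary electrophoresis; positive direction vs DMSO.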

The target of experiment [4] is human Thyroid Receptor alpha (THRa1), THRA (gene 7067) (UniProt P10827). Description: ATG_THRa1_TRANS: Attagene TRANS-FACTORIAL HepG2 Assay for human Thyroid Receptor alpha (THRa1) (AID 2283014). The method in brief:
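Transient HepG2 transfection, NR-Gal4 chimera driving GAL4-UAS reporters; 24 h compound exposure; total RNA, oligo(dT) RT, PCR, fluorescent primer extension, capillary electrophoresis. Upward direction vs DMSO control.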

Results filed as inconclusive are left out. The source made the active and inactive calls. How the source made its calls: active means hit-call score of the fitted dose curve at least 0.9, where 1 is the maximum; inconclusive means response in the unintended direction; inactive means score below 0.9.

human Retinoid X Receptor beta (RXRb), RXRB (gene 6257), sequence (P28702 whole entry, looked up, the tested form may be a part): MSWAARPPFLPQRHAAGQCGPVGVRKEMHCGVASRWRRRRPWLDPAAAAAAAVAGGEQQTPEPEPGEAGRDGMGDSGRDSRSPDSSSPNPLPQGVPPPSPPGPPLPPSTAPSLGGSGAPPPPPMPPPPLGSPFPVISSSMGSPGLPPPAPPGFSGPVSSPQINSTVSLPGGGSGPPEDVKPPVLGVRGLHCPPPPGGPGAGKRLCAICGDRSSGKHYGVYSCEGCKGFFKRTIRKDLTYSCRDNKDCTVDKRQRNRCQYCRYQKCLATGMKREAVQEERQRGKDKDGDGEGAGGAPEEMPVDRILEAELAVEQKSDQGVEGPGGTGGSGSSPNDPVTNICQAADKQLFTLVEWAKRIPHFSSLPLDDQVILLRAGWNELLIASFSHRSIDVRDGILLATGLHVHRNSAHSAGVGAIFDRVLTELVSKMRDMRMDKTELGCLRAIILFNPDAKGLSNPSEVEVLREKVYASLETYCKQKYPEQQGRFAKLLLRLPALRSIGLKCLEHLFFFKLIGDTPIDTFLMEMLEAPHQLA
human RAR-related Orphan Receptor gamma (RORg), RORC (gene 6097), sequence (P51449 whole entry, looked up, the tested form may be a part): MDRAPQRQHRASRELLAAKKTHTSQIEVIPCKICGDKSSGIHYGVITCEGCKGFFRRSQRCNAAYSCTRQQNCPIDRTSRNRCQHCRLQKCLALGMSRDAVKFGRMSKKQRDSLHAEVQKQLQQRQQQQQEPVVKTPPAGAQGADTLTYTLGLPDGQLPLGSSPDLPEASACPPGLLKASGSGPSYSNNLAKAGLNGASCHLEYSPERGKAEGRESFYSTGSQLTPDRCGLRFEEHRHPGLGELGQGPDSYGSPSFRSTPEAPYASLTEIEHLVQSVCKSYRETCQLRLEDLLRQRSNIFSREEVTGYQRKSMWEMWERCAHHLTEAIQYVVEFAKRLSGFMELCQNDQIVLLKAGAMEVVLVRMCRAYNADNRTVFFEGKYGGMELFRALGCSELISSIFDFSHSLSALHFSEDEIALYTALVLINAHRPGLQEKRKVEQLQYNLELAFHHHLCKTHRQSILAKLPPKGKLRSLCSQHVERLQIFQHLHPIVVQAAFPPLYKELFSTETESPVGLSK
human Thyroid Receptor alpha (THRa1), THRA (gene 7067), sequence (P10827 whole entry, looked up, the tested form may be a part): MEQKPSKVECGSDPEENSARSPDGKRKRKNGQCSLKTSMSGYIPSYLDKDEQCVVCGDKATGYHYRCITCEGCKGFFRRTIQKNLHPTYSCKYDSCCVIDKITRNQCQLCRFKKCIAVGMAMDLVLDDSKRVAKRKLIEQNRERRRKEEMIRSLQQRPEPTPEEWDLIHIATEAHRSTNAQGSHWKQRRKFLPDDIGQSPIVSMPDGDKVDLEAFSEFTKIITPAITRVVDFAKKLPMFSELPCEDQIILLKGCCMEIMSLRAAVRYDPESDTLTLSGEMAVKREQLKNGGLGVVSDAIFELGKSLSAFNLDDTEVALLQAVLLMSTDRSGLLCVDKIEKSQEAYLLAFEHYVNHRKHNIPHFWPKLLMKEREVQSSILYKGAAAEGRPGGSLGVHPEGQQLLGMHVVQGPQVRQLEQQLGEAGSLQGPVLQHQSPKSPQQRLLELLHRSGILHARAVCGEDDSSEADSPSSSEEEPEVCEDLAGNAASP

Consider `C=CC(C)CCCC(C)(C)O` (centres undefined), for which the call in experiment [1] and in experiment [2] was inactive.
Consider `NC(=O)c1cccnc1`, for which the compound was classed as inactive in experiment [1] and in experiment [2].
With `N#CCCNCCC#N`, the outcome in experiment [1] and in experiment [2] was inactive.
With `C=C(C)C(=O)OCCC[Si](OC)(OC)OC`, the compound was classed as inactive in experiment [1] and in experiment [2].
With `N=C1N=C(N)c2ccccc21`, the result in experiment [1], in experiment [2] and in experiment [3] was inactive.
Consider `O=S1(=O)CC=CC1`, for which the compound was called inactive in experiment [1] and in experiment [2].
Take `CC(C)C(=O)OCC=Cc1ccccc1`: the outcome in experiment [1] and in experiment [2] was inactive.
On to `C1CCCNCC1`, for which the compound was classed as inactive in experiment [1].
As for `C[C@H](CCC(=O)O)[C@H]1CC[C@H]2[C@@H]3CC[C@@H]4C[C@H](O)CC[C@]4(C)[C@H]3CC[C@]12C`, the compound was called inactive in experiment [1] and in experiment [2].
Take `CCO[Si](CCC#N)(OCC)OCC`: the compound was called inactive in experiment [1].
As for `CCCCCCCCSCc1cc(C)c(O)c(CSCCCCCCCC)c1`, the result in experiment [1], in experiment [2] and in experiment [3] was inactive.
In the case of `CCCCCCCCOS(=O)(=O)O`, the outcome in experiment [1] and in experiment [2] was inactive. Besides, in experiment [3], the AC50 is 100 µM (active).
On to `O=C(O)c1cc2ccccc2cc1O`, for which the compound was classed as inactive in experiment [1], in experiment [2] and in experiment [3].
For `CC1(C)CC(N)CC(C)(CN)C1` (centres undefined), the result in experiment [1], in experiment [2] and in experiment [3] was inactive.
With `O=C(O)c1ccccc1O`, the result in experiment [1] and in experiment [2] was inactive.
For the compound `C=CC(C)(CCC=C(C)C)OC(=O)CC` (centres undefined), the compound was classed as inactive in experiment [1], in experiment [2] and in experiment [3].
With `O=C1Cc2ccccc2C1`, the outcome in experiment [1], in experiment [2] and in experiment [3] was inactive.
Take `CC(C)(O)CCc1ccccc1`: the call in experiment [1] was inactive.
`C[N+](C)(C)CCO`: the result in experiment [1] and in experiment [2] was inactive.
In the case of `CCC=C(C)C=O`, the outcome in experiment [1] and in experiment [2] was inactive. Moreover, the concentration at half-maximal activity (AC50) in experiment [3] was 26.6 µM (active).
`CC/C=C\CCCCO`: the outcome in experiment [1] and in experiment [2] was inactive.
Turning to `CCC(C)(C)C1CCC(=O)CC1`, the result in experiment [1] and in experiment [2] was inactive.
On to `CCCc1ccc(O)cc1`, for which the compound was classed as inactive in experiment [1], in experiment [2] and in experiment [3].
On to `CC(O)COCC(C)O` (centres undefined), for which the compound was called inactive in experiment [1] and in experiment [2].
Regarding `CCOCC(C)O` (centres undefined), in experiment [1], the compound was classed as inactive.
As to `CC(C)(O)C(=O)c1ccc(OCCO)cc1`, the compound was classed as inactive in experiment [1] and in experiment [2].
As for `CNC(=C[N+](=O)[O-])NCCSCc1ccc(CN(C)C)o1`, the compound was called inactive in experiment [1] and in experiment [2].
Consider `CC(O)CNCC(C)O` (centres undefined), for which the result in experiment [1] and in experiment [2] was inactive.
For the compound `CCCC1CCOC(C)S1` (centres undefined), the compound was classed as inactive in experiment [1] and in experiment [2].
`CCCCCCC(O)CCOC(C)=O` (centres undefined): the call in experiment [1] and in experiment [2] was inactive.
Take `CCOc1ccc(NC(C)=O)cc1`: the call in experiment [1] and in experiment [2] was inactive.
In the case of `CC12CCC(C1)C(C)(C)C2O` (centres undefined), the call in experiment [1], in experiment [2] and in experiment [3] was inactive.
Regarding `Cc1cc(O)c(C)c(C)c1O`, the call in experiment [1], in experiment [2] and in experiment [3] was inactive.
Regarding `CC(C)Cc1ccccc1`, the outcome in experiment [1], in experiment [2] and in experiment [3] was inactive.
`O=c1cc[nH]cc1`: the compound was called inactive in experiment [1] and in experiment [2].
With `CC(=O)CCC(=O)O`, the outcome in experiment [1], in experiment [2] and in experiment [3] was inactive.
On to `Cc1cccc(O)c1`, for which the compound was called inactive in experiment [1].
For `C=CCOCC(O)CO` (centres undefined), the compound was called inactive in experiment [1] and in experiment [2].
Consider `Cc1ccc(C(C)(C)O)cc1`, for which the result in experiment [1] and in experiment [2] was inactive.
In the case of `CCC(C)C1CCCCC1=O` (centres undefined), the compound was called inactive in experiment [1], in experiment [2] and in experiment [4].

Broadly, the AC50 is the concentration giving half of the maximal activity seen.

These data come from PubChem BioAssay (EPA / NIEHS).
